Each structure is given as a SMILES string. Screen size: about 360,000 compounds; about 11,000 (3.1%) were called active. The sample as a whole holds a higher share of actives than the screen did. Unmarked numbers belong to inactive results. Cut-off read from the data, not from the text of the source: active = activity change below about -30%; inactive = the rest.

The text below walks through data of PubChem BioAssay AID504652 (National Center for Advancing Translational Sciences (NCATS), 2011).
% is set by controls: 0 for no effect and ±100 for the full control effect.

D(1A) dopamine receptor (Homo sapiens), sequence (P21728 whole entry, looked up): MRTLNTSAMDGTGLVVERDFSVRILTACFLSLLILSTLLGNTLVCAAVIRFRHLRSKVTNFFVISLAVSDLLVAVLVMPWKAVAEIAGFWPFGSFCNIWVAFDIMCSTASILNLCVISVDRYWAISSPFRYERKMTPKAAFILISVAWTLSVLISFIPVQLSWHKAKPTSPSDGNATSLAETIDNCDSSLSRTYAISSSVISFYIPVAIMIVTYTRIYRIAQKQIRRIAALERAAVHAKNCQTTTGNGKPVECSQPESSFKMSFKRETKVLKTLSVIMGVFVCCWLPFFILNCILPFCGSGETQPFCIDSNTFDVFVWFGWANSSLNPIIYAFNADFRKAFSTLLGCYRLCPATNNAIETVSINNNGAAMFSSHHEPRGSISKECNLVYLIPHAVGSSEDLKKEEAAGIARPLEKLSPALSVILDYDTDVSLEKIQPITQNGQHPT

The assay addresses D(1A) dopamine receptor (Homo sapiens) (UniProt P21728). Put plainly: Antagonist of Human D 1 Dopamine Receptor: qHTS. The conditions noted are these: HEK293 TREx D1 cells, calcium flux, dopamine EC80; at 10 µM; stronger effect = lower value. The method, boiled down: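 Calcium flux readout: force-coupled, inducible Hek293 Trex D1 line, cells induced overnight at 30 C with tetracycline, dye-loaded 30–90 min at RT. Antagonism scored against EC80 dopamine challenge given 180 s after compound.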
Take `O=C(Nc1ccc(OC(F)(F)F)cc1)c1cc2c(=O)n3ccccc3nc2s1`: the activity change, negative = inhibition was -3.02%.

For `CC(C)(C)NC(=O)NC(=O)COC(=O)Cc1ccc(Cl)cc1Cl`, the activity change, negative = inhibition was -36.3% (active). Regarding `CCN(CC)S(=O)(=O)c1ccc(N2CCCC2)c(NS(=O)(=O)c2cccs2)c1`, the activity change, negative = inhibition was -40.2% (active). The figure for `CCc1cc2c(cc3c(=O)n(CC(=O)N4CCN(c5cc(Cl)ccc5C)CC4)nc(CC)n32)s1` is -29.5%; for `CCOC(=O)N1CCN(CC(=O)Nc2ccc(F)cc2)CC1` it is 4.05%. Regarding `Cc1oc2ccc(O)c(CN3CCCCC3)c2c1C(=O)Nc1cccc(C(F)(F)F)c1`, the activity change, negative = inhibition is 11.6%. The figure for `Cc1nn2c(=O)cc(COC(=O)CNC(=O)c3ccc(F)cc3)nc2s1` is -1.13%; for `Cc1cccc(NC(=O)c2ccc(F)c(S(=O)(=O)N(C)C3CCCCC3)c2)c1` it is 4.16%; for `COc1cccc(NC(=O)CN2C(=O)c3ccccc3Sc3ncccc32)c1` it is 5.53%.

As to `CC1=CC(=C(C#N)c2nc3ccccc3s2)C=C(C)N1c1ccc(F)cc1F`, the activity change, negative = inhibition is -3.42%.

As to `CCN(CC)S(=O)(=O)c1ccc2c(c1)N(CC(=O)NCC(C)c1ccccc1)C(=O)CO2` (configuration not stated), the activity change, negative = inhibition is 6.95%. Regarding `N/C(=N\S(=O)(=O)c1ccc(Cl)cc1)N1CCOCC1`, the activity change, negative = inhibition is -7.63%. In the case of `CC(C)(C)NC(=O)CSc1nnc(NC(=O)CCc2ccccc2)s1`, the activity change, negative = inhibition was -22.4%. For `Cc1oc2c(c1C(=O)Nc1ccc(F)c(F)c1)C1=NCCN1C=N2` the value was -2.12%; for `COc1ccc(-n2nnc(-c3nsc(NC(=O)c4ccc(C)c(C)c4)n3)c2C)cc1Cl`, 2.45%.

As for `Cc1cn(C)c(CC(=O)NCc2ccc(Cl)cc2)c1C(=O)O`, the activity change, negative = inhibition is -2.23%.

Turning to `O=C1C(C=NCC2CCCO2)=C(O)c2ccccc21` (configuration not stated), the activity change, negative = inhibition was -0.787%. Take `Clc1cc(-c2ccc(/C=N/n3cnnc3)o2)ccc1Br`: the activity change, negative = inhibition was -8.28%. For `COC(=O)c1c(C)[nH]c(C(=O)NCCc2ccc(S(N)(=O)=O)cc2)c1C` the value was 2.29%; for `CCN(Cc1ccncc1)C(=O)c1cccc(S(=O)(=O)N2CCOCC2)c1`, -44.2% (active). For `O=S(=O)(c1ccc(Br)cc1)c1nnn2c1nc(N1CCOCC1)c1sccc12`, the activity change, negative = inhibition was 0.25%.

On to `CCOC(=O)c1c(C)[nH]c(C)c1S(=O)(=O)N(C)CC(=O)N1CCN(c2ccccc2)CC1`, for which the activity change, negative = inhibition was 1.35%. The figure for `CCOC(=O)c1cccc(NC(=O)c2cc(S(=O)(=O)N3CCCC(C)C3)cn2C)c1` (configuration not stated) is -6.74%; for `COc1ccc(N2CCN(C(=O)CSCc3nc(-c4ccccc4Cl)oc3C)CC2)cc1` it is -24.8%.

Consider `N=C(N)SCc1cccc2ccccc12`, for which the activity change, negative = inhibition is -51.9% (active). Turning to `Cc1ccc(OCc2nc(C#N)c(N3CCCC3)o2)cc1`, the activity change, negative = inhibition was -1.06%. On to `Cc1ccc(Nc2c(-c3ccc(Cl)cc3)nc3sccn23)c(C)c1`, for which the activity change, negative = inhibition was -21.4%. The figure for `O=C(Nc1ccccc1F)c1ccccc1-c1ccc(C(F)(F)F)cc1` is -10%. The figure for `O=c1cc2nc(-c3ccccc3)nc(SCCOc3ccc(Cl)cc3)n2[nH]1` is -2.6%; for `Cc1nc(C)c(-c2csc(NCCc3ccccc3)n2)s1` it is -71% (active); for `CC(NC(=O)Nc1ccccc1)c1ccccc1` (configuration not stated) it is 5.33%. On to `COc1ccccc1Nc1cc(C(=O)NCCCN(C)C2CCCCC2)c2ccccc2n1`, for which the activity change, negative = inhibition is -69.1% (active). The figure for `COc1cccc(C(c2c(O)cc(C)n(Cc3ccco3)c2=O)N2CCN(c3ccccc3)CC2)c1` (configuration not stated) is 4.67%. For `O=C(CSc1nccc(=O)[nH]1)Nc1ccc(N2CCOCC2)c(Cl)c1`, the activity change, negative = inhibition is -3.03%.

With `CCc1ccc(C(=O)CC2(O)C(=O)N(CCc3ccccc3)c3ccc(Br)cc32)cc1` (configuration not stated), the activity change, negative = inhibition is 6.36%.

As to `COc1ccc(C2/C(=C(/O)c3ccccc3)C(=O)C(=O)N2c2ncccn2)cc1OC` (configuration not stated), the activity change, negative = inhibition was 2.93%. For `COc1ccc(N2CCN(C(=O)C3CCCN(C(=O)c4cc5sccc5n4C)C3)CC2)cc1` (configuration not stated) the value was -16.9%.

Consider `Cc1ccc(Cl)c(OCC(=O)N(C)CC(=O)Nc2ccc(N3CCOCC3)cc2)c1`, for which the activity change, negative = inhibition is -14.5%. For `CCN(CC)c1cc(NC2CCCCC2)c2c3c(onc13)-c1ccccc1C2=O` the value was 8.94%; for `Cc1ccc(NC(=S)NCc2ccccc2Cl)c(C)c1`, -39.4% (active). For `COC(=O)c1ccc(NC(=O)c2ccccc2NS(=O)(=O)c2ccccc2)cc1` the value was -42.5% (active).

For `O=C(Cn1[nH]c(=O)c2ccccc2c1=O)Nc1cccc(-c2nnc3n2CCCCC3)c1`, the activity change, negative = inhibition is -31.5% (active).

With `CCc1ccc(NC(=O)c2sc3nc4c(cc3c2N)CN(CC)CC4)cc1`, the activity change, negative = inhibition was -15.6%.

In the case of `Cc1ccc(Cl)cc1-n1ncc2c(N3CCC(C(N)=O)CC3)ncnc21`, the activity change, negative = inhibition was -13.9%. With `COC(=O)C1=CN(c2ccc(F)c(F)c2)C=C(C(=O)OC)C1c1ccc([N+](=O)[O-])cc1`, the activity change, negative = inhibition is 13.5%.

Consider `CC1(C)CN=C(N2CCN(c3ncnc4sc5c(c34)CCCC5)CC2)S1`, for which the activity change, negative = inhibition was -2.14%.

As for `CSc1ncc(Cl)c(C(=O)Nc2ccc(S(=O)(=O)N3CCCC(C)C3)cc2)n1` (configuration not stated), the activity change, negative = inhibition was -5.19%. With `COc1ccc(CNC(=O)c2cc3c(s2)-c2ccccc2OC3)cc1`, the activity change, negative = inhibition is -24.1%.

Consider `O=C(Cc1ccc(Cl)cc1)NCc1nc(-c2ccccc2)no1`, for which the activity change, negative = inhibition was -12.9%. For the compound `CCC(=O)N1c2ccccc2CC1C(=O)N1CCN(c2cccc(OC)c2)CC1` (configuration not stated), the activity change, negative = inhibition was -5.92%. Regarding `Cc1ccc(CCNC(=O)c2ccc(CNS(=O)(=O)c3ccc(C)cc3)cc2)cc1`, the activity change, negative = inhibition was -6.27%. With `S=C(Nc1ccc(Br)cc1)NC1CCN(Cc2ccccc2)CC1`, the activity change, negative = inhibition was -68.5% (active). The figure for `COc1ccc(NC(=O)N2CCCn3nc(C)cc32)cc1OC` is -22.3%. Consider `Cc1cc(C)cc(NC(=O)Cn2nc(N3CCN(c4ccccc4)CC3)ccc2=O)c1`, for which the activity change, negative = inhibition is 25.5%. Turning to `O=C(CCc1ccccc1)Nc1ncc([N+](=O)[O-])s1`, the activity change, negative = inhibition is -30% (active). For the compound `COc1ccc(CCNC(=O)CCc2c(C)nc3c(c(C)nn3-c3ccc(C)c(C)c3)c2C)c(OC)c1OC`, the activity change, negative = inhibition is -6.08%.

Consider `Cc1ccccc1NC(=O)Cc1nc(COC(=O)c2cccnc2Cl)cs1`, for which the activity change, negative = inhibition was -12%.
